The source of these data is article PMC12136788.

Changes are numbered by the printed parent chain. The full ranking holds about 5,800 sequences; the median of “enrichment r” is about 0.54, and the highest 2% start at about 16. This is one part of a sample in which the highest values are shown more often than they occur.

The labels stand for the following.
B1: chr18:55226207:55226308:-|3pUTR|ENSG00000196628|unk|FALSE|unique (ssRNA)
RNA: GGGAGUUCUACAGUCCGACGAUCAUUUUUACAGCCACACAAUUCUUGGCAUGUAUUAAGAAAAAAAAAAAUCCCUGUUCAAGUAGUUUUUCCACCUAUCAGCACUGAGUAAAUGCCAUAAAUCCAUUGAAAUGGUCUAAAUGUCAACAGAGGAUUGAGCAUCA
B2: chr16:21655520:21655610:+|3pUTR|ENSG00000197006|msi1_unk|total|mutant (ssRNA)
RNA: GGGAGUUCUACAGUCCGACGAUCUCUGUGUUCACAAUUACGUGAAGGGAGGACCCUUGGGGACCGCCAUUCUAAAUAUCAUGCCGGAAUUUAAAAAGCCAAAAUACUAAUUAUUUCUUUGCCGUGUGUAAAGGAAUGUUUUUACAACAGAGGAUUGAGCAUCA
B3: ENSG00000151612:stop:overlap|stop_codon|ENSG00000151612|stop_codon|NA|stop_codon (ssRNA)
RNA: GGGAGUUCUACAGUCCGACGAUCCAGGCCUGUUGGAGAAGGAAGCCAGCAGUGAGGGGGAUUGCAAAGUAGAGAGAGGUUGGUAGAACUGUGGACUGUGAAGAGAUCGAGAAUAGCACAGUUAACUAGGCAUUUGCCUUCGGCCAACAGAGGAUUGAGCAUCA
B4: ENSG00000136451:be:win_551|CDS|ENSG00000136451|bound_else_gene|NA|bound_elsewhere_windowed (ssRNA)
RNA: GGGAGUUCUACAGUCCGACGAUCGAGAUGUGUACCAUCUCAAUCGACACAAGCUCUCCCAUUCAGAUGAGAAACCCUUUGAGUGUCCUAUUUGUAAUCAGCGCUUCAAGAGGAAGGACCGGAUGACUUACCAUGUGAGGUCUCCAACAGAGGAUUGAGCAUCA
B5: chr6:134965076:134965177:-|3pUTR|ENSG00000112339|unk|total|mutant (ssRNA)
RNA: GGGAGUUCUACAGUCCGACGAUCAAAGGAACAAUGUGCAAUUGAUAUGUUUUCCGAUGAGAGAGAAAAAUUAAAGCUAAAAUCCGCUGCAAAGAAGUAUUAAUAAUCACCUCUGCAAAAAUUCUAAGUUGCCAACUGGCAAAGCAACAGAGGAUUGAGCAUCA
B6: chr19:811491:811550:+|3pUTR|ENSG00000011304|msi1_unk|FALSE|overlapping (ssRNA)
RNA: GGGAGUUCUACAGUCCGACGAUCUAGCAAUAUUUCCAGUUGACCAAAUAUUCUAAUCUUUUUUCAUUUAUAUGCAAAAGAAAUAGUUUUAAGUAACUUUUUAUAGCAAGAUGAUACAAUGGUAUGAGUGUAAUCUAAACUUCCCAACAGAGGAUUGAGCAUCA
B7: ENSG00000070961:be:win_4601|3pUTR|ENSG00000070961|bound_else_gene|NA|bound_elsewhere_windowed (ssRNA)
RNA: GGGAGUUCUACAGUCCGACGAUCUCAGACUAUCAAACUACAAGAGAACCUUAGUCUUUUUUGUUUUUGUCUAAACAUGUUAGUUUAGUGAUGUCUUGGUGAACUGUGAGUGAACUGUAUUGAUUUUUCUAAUCUUUAGAGACCCAACAGAGGAUUGAGCAUCA
B8: ENSG00000070961:be:win_4651|3pUTR|ENSG00000070961|bound_else_gene|NA|bound_elsewhere_windowed (ssRNA)
RNA: GGGAGUUCUACAGUCCGACGAUCACAUGUUAGUUUAGUGAUGUCUUGGUGAACUGUGAGUGAACUGUAUUGAUUUUUCUAAUCUUUAGAGACCUUCACACAGCAUGAGGGCUGUUGGCAUUUUGAAAAAGGUUAAUAAGUAGACAACAGAGGAUUGAGCAUCA
B9: chr7:111727939:111728040:-|3pUTR|ENSG00000128512|unk|FALSE|unique (ssRNA)
RNA: GGGAGUUCUACAGUCCGACGAUCAAGUGGUAAAUAGUGAUAAAGACUCCUUUUGUACCUUUUUAUGUUCACUUUUUUUUAUAUAGUUUAAUCUUAAAACCAAUACGAUAUUGUCAAACGAUACAAUGUGUGACAAUGUUGUAUCAACAGAGGAUUGAGCAUCA
B10: chr7:111727939:111728040:-|3pUTR|ENSG00000128512|unk|total|mutant (ssRNA)
RNA: B9 RNA with U34C, A35C, U83C, A84C
B11: ENSG00000070961:be:win_4701|3pUTR|ENSG00000070961|bound_else_gene|NA|bound_elsewhere_windowed (ssRNA)
RNA: GGGAGUUCUACAGUCCGACGAUCUUUUCUAAUCUUUAGAGACCUUCACACAGCAUGAGGGCUGUUGGCAUUUUGAAAAAGGUUAAUAAGUAGAAGCAUACAUGUUUUCCUUUUGUUUUUGAAACUUGUUUGUAAACAUAAAUACAACAGAGGAUUGAGCAUCA
B12: chr10:110135209:110135310:+|3pUTR|ENSG00000148700|msi1|total|mutant (ssRNA)
RNA: GGGAGUUCUACAGUCCGACGAUCCUCUCUAUUGGAAGAUUUUUUUAAUGUUCUACAUCAUUUAUGUUGUAUUACAAUGUAUGCCGAAACCGUAACCUGUGAACUAUGCUUUUCCAUAACUUUUUAAAAAUAUAUAUAUCUAAACAACAGAGGAUUGAGCAUCA
B13: chr18:3457781:3457936:+|CDS|ENSG00000177426|unk|total|mutant (ssRNA)
RNA: GGGAGUUCUACAGUCCGACGAUCCAACACUCCUCCCCCUACUCCACCGGACCUCAACCAGGACUUCAGUGGAUUUCAGCUUCCCGUGGAUGUUGCACUCAAACGGGCUGCAGAGAUGGAGCUUCAGGCAAAACUUACAGCUUACAACAGAGGAUUGAGCAUCA
B14: chr8:88032264:88032379:-|3pUTR|ENSG00000156103|unk|FALSE|bound_elsewhere (ssRNA)
RNA: GGGAGUUCUACAGUCCGACGAUCACUCCUUAUAAUGUUGCGUCAUUAAAGGUCAAGGGGUCAUGCUAUUAAUCUCAUUGCUAUAGACCAUUAACAUGACUGAACUUUUCCACAAAGUACUUAUGUUUACAAUGCUAUAACCCUCAACAGAGGAUUGAGCAUCA
B15: ENSG00000150457:stop:overlap|stop_codon|ENSG00000150457|stop_codon|NA|stop_codon (ssRNA)
RNA: GGGAGUUCUACAGUCCGACGAUCCAGAUUUAGAAAGCUCUGAUCUGGUGGAUCAGACUGAAGGCUGCCAGCCUGUGUACGUGUAGAUGGGGGCCAGGCACCCCCACCACUCGCUGCCUCCCAGGUCAGGGUCCCGGAGCCGGUCAACAGAGGAUUGAGCAUCA
B16: chr11:118657315:118658441:-|three_prime_utr|ENSG00000118094|control|control|control (ssRNA)
RNA: GGGAGUUCUACAGUCCGACGAUCCCUCCCAGCCUGUCCUCAGAGCGAAGUGGAGGGCAGGGUCACGACCUGGAGGUCAUGGGUAGGGGCCUAGCUCCCUCCUGGAACCUUGAAUAGGGUGGAAAUCCUGCUCUGGAGGGAAGACAACAGAGGAUUGAGCAUCA
B17: chr1:156742365:156742464:-|3pUTR|ENSG00000143321|msi1_unk|total|mutant (ssRNA)
RNA: GGGAGUUCUACAGUCCGACGAUCAUUUCUGAGGUGCACUGGGAGGCUCCCCUUCUAUUUGGGGCUUGAUGACUUUCUUUUUGCCGCUGGGGCUUUGAUGUUCCUUCCAGUGUCAUUUCUCAUCCACAUACCCUGACCUGGCCCCAACAGAGGAUUGAGCAUCA
B18: chr3:44647099:44647200:+|3pUTR|ENSG00000186448|msi1|FALSE|unique (ssRNA)
RNA: GGGAGUUCUACAGUCCGACGAUCAUUUGUAUGUAAACUACAUAAAGAACUUUCCAAAUUUAACAGUAAUAAGUAAAUACAAUUAGAAAAUAAGCAAAAGACAGACAUUUCACUGAAGUAUAGAUAGCAAAUAAGCAAAUGAAACAACAGAGGAUUGAGCAUCA
B19: chr3:44647099:44647200:+|3pUTR|ENSG00000186448|msi1|total|mutant (ssRNA)
RNA: B18 RNA with U83C, A84C, U120C, A121C, U124C, A125C
B20: chr8:30843048:30843149:-|CDS|ENSG00000133863|unk|FALSE|unique (ssRNA)
RNA: GGGAGUUCUACAGUCCGACGAUCGGAUACUAUAAUUGCUUCCAGAAAGUCAGAUCAUCCAAUAAACGAAGCAACAAUUAGCAUAGAAAAUUCUAAAUUUAACAGUAAUUUGCUUGCACACCCAGAUAUUUGUUGUAUUAGUGACAACAGAGGAUUGAGCAUCA
B21: chr11:85958428:85958534:-|3pUTR|ENSG00000073921|unk|FALSE|unique (ssRNA)
RNA: GGGAGUUCUACAGUCCGACGAUCAGAAACAAUAACUGAAAUUAACUUUUCUUUUUUUAAAAAAAAUUAUAUUCAGUUUGCAGUAGACAUUCCUUAAGUAUUUGUAUUUAUUUAUGAUUAUCAAUUUUACAUAACAUUAAUAUUCAACAGAGGAUUGAGCAUCA
B22: ENSG00000067715:stop:overlap|stop_codon|ENSG00000067715|stop_codon|NA|stop_codon (ssRNA)
RNA: GGGAGUUCUACAGUCCGACGAUCAGGAGAAGUUUAUGAAUGAGUUGCAUAAAAUUCCAUUUCAAAGGAAAGAGAGUACCAAUUAGACAAGGGAAGAAGAUGAGAGACUGCCUGAACAGCAUCACUUUUGUAAACUGAGAGUUCCAACAGAGGAUUGAGCAUCA
B23: chr12:125025615:125025697:+|3pUTR|ENSG00000184992|msi1_unk|FALSE|overlapping (ssRNA)
RNA: GGGAGUUCUACAGUCCGACGAUCGGACACAUUCCCAGAAGAGCGGAAAGAUCAUUGACGUGGAACUACACACGAAGUGUAAUUAGUGGGGGAAAAAAUAUUUUUUAAACAAAGGAUAUAACCAUAUUUAGUUGUACAGUAAGACAACAGAGGAUUGAGCAUCA
B24: chr8:30843048:30843149:-|CDS|ENSG00000133863|unk|total|mutant (ssRNA)
RNA: B20 RNA with U78C, A79C, U83C, A84C, U138C, A139C
B25: chrX:41141081:41141111:+|CDS|ENSG00000124486|msi1_unk|total|mutant (ssRNA)
RNA: GGGAGUUCUACAGUCCGACGAUCCACUCUUCAUACAGUGAAAAAGUACUUUCUUCCAAUAACCGAAAUGGUUCCACAGUUUUCCGAAAACUUAACUGAUGAAGAACUGAAAAAAGAAGCAAAGAAUGAAGCCAAAAAUGAUGCCAACAGAGGAUUGAGCAUCA
B26: chr19:34227675:34227687:+|3pUTR|ENSG00000257103|msi1_unk|total|mutant (ssRNA)
RNA: GGGAGUUCUACAGUCCGACGAUCUUAAAACAUGAGCAUUAAAUAUAUUUGGAACCGCAGAAGGUUAAGUAAUUUCUUAUGUACCGUUAAACUAAAGCAGUACUUCAGUGGGACUUAACAAGUAUUUUUUCAUCACUGAAAGGUCAACAGAGGAUUGAGCAUCA

The target in the test is MSI1 full-length (mouse, UniProt Q61474 1-362). The test is described as follows: nsRBNS (natural sequence RNA bind-n-seq); RBNS binding buffer (assumed for nsRBNS): 25 mM Tris pH 7.5, 150 mM KCl, 3 mM MgCl2, 0.01% Triton X-100, 500 ug/ml BSA, 20 U/ml SUPERase-In, 4 C; UNK is unkempt and MSI1 is Musashi-1; names of the RNAs are library labels; protein concentration not given here; high values mean tight binding.
Chain of MSI1 full-length (Q61474 whole entry): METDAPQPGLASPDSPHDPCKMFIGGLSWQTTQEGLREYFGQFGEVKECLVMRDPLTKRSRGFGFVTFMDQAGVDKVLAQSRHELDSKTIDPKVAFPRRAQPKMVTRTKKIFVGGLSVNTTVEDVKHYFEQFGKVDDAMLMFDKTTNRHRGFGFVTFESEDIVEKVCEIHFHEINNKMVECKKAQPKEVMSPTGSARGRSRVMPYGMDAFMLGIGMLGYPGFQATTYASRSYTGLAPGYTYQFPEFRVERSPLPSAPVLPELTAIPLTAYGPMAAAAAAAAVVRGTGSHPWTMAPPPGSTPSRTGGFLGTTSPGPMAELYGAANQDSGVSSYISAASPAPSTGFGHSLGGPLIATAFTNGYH
As for B1, the binding signal was 0.374 enrichment R.

Take B2: the binding signal is 0.282 enrichment R.

In turn, B3 returned a binding signal of 3.25 enrichment R.

In the case of B4, the binding signal worked out at 0.307 enrichment R.

The molecule B5 yielded a binding signal of 0.346 enrichment R.

On to B6, for which the binding signal was found to be 0.9 enrichment R.

Molecule B7 yielded a binding signal of 3.69 enrichment R.

For B8, the binding signal stood at 28.3 enrichment R.

Molecule B9 registered a binding signal of 37.8 enrichment R.

In the case of B10, the binding signal worked out at 3.05 enrichment R.

In the case of B11, the binding signal was 0.664 enrichment R.

For the molecule B12, the binding signal is 7.3 enrichment R.

Take B13: the binding signal stood at 0.52 enrichment R.

B14: the binding signal worked out at 0.72 enrichment R.

With B15, the binding signal came out at 0.418 enrichment R.

B16 gave a binding signal of 0.327 enrichment R.

As to B17, the binding signal came out at 0.353 enrichment R.

Take B18: the binding signal is 129 enrichment R.

Molecule B19 displayed a binding signal of 19.7 enrichment R.

As for B20, the binding signal was found to be 29.7 enrichment R.

Turning to B21, the binding signal turned out to be 4.67 enrichment R.

On to B22, for which the binding signal was 0.457 enrichment R.

As to B23, the binding signal stood at 3.62 enrichment R.

On to B24, for which the binding signal worked out at 1.28 enrichment R.

Regarding B25, the binding signal is 0.267 enrichment R.

Regarding B26, the binding signal is 1.31 enrichment R.
